Only some compounds are listed: those with a hit (about 15% of all), similar ones and a draw of the others.
ELG1 DNA repair – inhibitors of ELG1-dependent DNA repair in HEK293T cells. HEK293T ELG1-luciferase reporter, luminescence, 16 h; DNA damage induced by 5-fluorouridine. Potency, µM (highest dose often 46.1 µM), inactives show at the top dose activity change, negative = inhibition, actives largely listed as inhibitors. 2.3% of 330,000 active. AID 504467; further: nearly all actives have a fitted effect of over 55% in size
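Step one: seed 2,000 cells per well. Step two: pin-transfer compound or DMSO alongside 5-fluorouridine. Step three: incubate 16 hr, 37 °C, 5% CO2. Step four: add ONE-Glo, wait 30 min, read luminescence.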
ALOX12 inh – ALOX12 (human) lipoxygenase inhibition; P18054; purified 12hLO, xylenol orange hydroperoxide absorbance; Potency, µM (titrated, usually from 108 µM), for inactives: top-dose activity change, negative = inhibition, most hits filed as inhibitors; 1.1% of 580,000 active
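Purified human 12hLO (150 nM final) in 25 mM Hepes, 0.01% Triton X-100, pH 7.0 was preincubated 15 min at room temperature with compound. Then 40 uM arachidonic acid was added, 30 min. Hydroperoxide was read by Fe-XO absorbance ratio 573/405 nm.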
DT40 TDP1 CPT – growth inhibition of DT40 Tdp1-/-;hTDP1 cells with camptothecin (screen for TDP1 inhibitors); chicken DT40 Tdp1-/-;hTDP1 cells + 20 nM CPT, ATP luminescence, 48 h; Potency, µM (top dose mostly 46.2 µM), for the others: top-dose activity change, negative = growth inhibition, usual class: inhibitors; 12% of 420,000 active; AID 686979; further: nearly all actives have a fitted effect of over 55% in size
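Chicken DT40 Tdp1-/- cells stably complemented with human TDP1 were seeded at 400 cells/well in medium containing 20 nM camptothecin, exposed to pin-transferred compounds, and grown at 37 °C for at least 48 hr. Viability was read as ATP luminescence.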
VP16 counter – counter-screen for ROR gamma inhibitors: Gal4-VP16 reporter. Potency, µM (highest dose often 53.6 µM), for the others: at the top dose activity, negative = inhibition, usual class: inhibitors. AID 2546. Drosophila S2 Gal4-VP16 UAS-luciferase, luminescence, 20 h. 3.5% of 310,000 active;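 further: Gal4-VP16 expression switched on by copper sulfate through the metallothionein promoter; nearly all actives have a fitted effect of over 50% in size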
TDP1 cell noCPT – qHTS for Inhibitors of human tyrosyl-DNA phosphodiesterase 1 (TDP1): qHTS in cells in absence of CPT | 15% of 420,000 active | Potency, µM (series often up to 46.2 µM), for inactives: at the top dose activity change, negative = growth inhibition, hits mostly inhibitors | DT40 Tdp1-/- hTDP1 cells, no CPT, ATP luminescence, 48 h | AID 686978, 2013; further: nearly all actives have a fitted effect of over 55% in size
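Growth kinetics read by CellTiter-Glo luminescence after ≥48 hr at 37 °C. Cells: DT40 Tdp1-/- stably carrying human TDP1, 400 per well, compound exposure in the absence of CPT (DMSO vehicle).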
RORg inh – inhibitors of mouse ROR gamma transcriptional activity; P51450; Drosophila S2 Gal4-RORgamma UAS-luciferase reporter, 20 h; Potency, µM (series often up to 53.6 µM), for the others: at the highest dose activity change, negative = inhibition, actives largely listed as inhibitors; 5.4% of 310,000 active; further: nearly all actives have a fitted effect of over 60% in size
Target sequence (P51450 whole entry, looked up, the tested form may be a part): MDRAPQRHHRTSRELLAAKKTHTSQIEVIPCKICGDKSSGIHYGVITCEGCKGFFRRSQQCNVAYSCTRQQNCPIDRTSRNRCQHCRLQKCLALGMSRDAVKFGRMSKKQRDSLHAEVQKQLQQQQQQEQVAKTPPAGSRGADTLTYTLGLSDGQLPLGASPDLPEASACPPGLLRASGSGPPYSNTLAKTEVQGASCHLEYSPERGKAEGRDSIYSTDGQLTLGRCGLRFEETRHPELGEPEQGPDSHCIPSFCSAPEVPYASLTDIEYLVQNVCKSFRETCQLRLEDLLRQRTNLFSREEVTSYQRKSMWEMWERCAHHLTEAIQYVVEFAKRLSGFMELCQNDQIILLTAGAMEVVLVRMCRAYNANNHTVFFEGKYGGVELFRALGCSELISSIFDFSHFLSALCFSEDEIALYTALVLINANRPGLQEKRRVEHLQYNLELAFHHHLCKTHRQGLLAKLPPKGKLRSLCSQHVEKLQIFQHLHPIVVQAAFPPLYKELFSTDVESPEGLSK
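Compounds are pin-transferred onto Drosophila Schneider cells expressing a copper-inducible Gal4–ROR gamma transactivation domain fusion. After 1 hr, copper sulfate is added to 700 uM final; luciferase is read 20 hr later.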
* marks the source's active call; other numbers are inactive results; ? = inconclusive; . = no result given; [ ] = remark or other dose. The call rests on the fitted dose curve; in most records, active means well fitted curve in the direction sought with a large enough effect; inconclusive means small, poorly fitted or top-dose-only effect, or another doubt; inactive means no such curve, though single readings can be large; an effect the other way counts as inactive or inconclusive. On the % scale 0 is the no-effect control and ±100 the full control effect; potency means the concentration at half of the fitted maximal effect.

SMILES	ELG1 DNA repair	ALOX12 inh	DT40 TDP1 CPT	VP16 counter	TDP1 cell noCPT	RORg inh
O=c1c2cc3c(cc2[nH]c(=S)n1C1CCN(Cc2ccccc2)CC1)OCO3	-2.0%	-9.1%	25.9µM*	3.55µM*	?	5.01µM*
CCc1cccc(CC)c1NC(=O)c1ccc(CSc2ccccc2)cc1	.	10.4%	.	.	.	.
Cn1c(-c2ccccc2)c(C(=O)CC#N)c2ccccc21	-26.3%	0.0%	?	-1.3%	?	4.2%
CCOc1cc(/C=C/c2cccc[n+]2C)ccc1OCC(=O)Nc1ccc(C)cc1	-1.4%	?	20.6µM*	-4.1%	16.4µM*	-9.0%
O=C(Nc1csnn1)c1csnn1	0.0%	10µM*	-1.4%	0.1%	1.5%	4.7%
COc1ccc(NC(=O)c2cc(-c3ccc(OC)c(OC)c3)nc3ccccc23)c(OC)c1	?	-2.5%	29.1µM*	0.3%	16.4µM*	9.7%
COc1ccc(CN2CCc3nn(CC(C)C)c(=O)n3CC2)cc1Cn1ccnc1	.	38.9%	.	.	.	.
COc1cc(/C=C(/C#N)C(=O)OC(C)C)cc(Cl)c1O	.	20µM*	.	.	.	.
Cc1ccc(-c2[nH]ncc2CN2C[C@@H](CO)[C@H](c3ccccn3)C2)cc1	.	-16.8%	.	.	.	.
COc1cc(SC)ccc1C(=O)NCc1ccc(C)cc1	?	12.0%	15.8µM*	-0.8%	?	37.8%
CCCCOC(=O)c1ccc(Nc2nc3ccc(C)cc3n3cnnc23)cc1	.	-7.2%	-1.1%	.	-22.0%	.
COc1ccc(C(=O)OCC(=O)NC23CC4CC(CC(C4)C2)C3)c(O)c1	.	-29.2%	23.1µM*	.	?	.
CCOc1ccc(Sc2cc(C(=O)NCCc3ccc(OC)c(OC)c3)c3ccccc3n2)cc1	.	-20.1%	3.66µM*	.	5.8µM*	.
O=C(CCC(=O)N1CCSc2ccccc21)NCc1cccc(Cl)c1	-0.2%	118.6%	?	-6.9%	?	6.7%
CC(C)c1cc(C(C)C)c(S(=O)(=O)Nc2cccc3cccnc23)c(C(C)C)c1	.	.	.	-89.9%	.	0.0501µM*
CCCCCC(O)(c1ccc(OC)cc1)C(CN1CCOCC1)c1ccccc1 (stereo not drawn)	-8.3%	?	16.4µM*	-5.6%	10.3µM*	?
O=C(NC1CCCCC1)c1ccc(S(=O)(=O)c2ccccc2Cl)c([N+](=O)[O-])c1	5.8µM*	.	.	?	.	-6.2%
Cc1ccc(C2=C(O)c3ccccc3C(=O)C2=O)cc1	-7.1%	?	-29.0%	-13.8%	-10.9%	-30.7%
O=C(CSc1nnc2c(Cl)cc(C(F)(F)F)cn12)c1ccc(Br)cc1	.	0.5%	.	.	.	.
O=C1C(c2ccncc2)=C(O)c2ccccc21	?	0.0%	?	?	18.4µM*	?
Fc1ccc(/C=N/Nc2cccc(Cl)c2)cc1F	.	3.98µM*	.	.	.	.
Cc1ccc2nc(-c3ccc(F)cc3)c(CC3CCCCC3)n2c1	.	-18.9%	?	.	?	.
CCSc1ccc2c(c1)N(CCCN1CCN(C)CC1)c1ccccc1S2	?	?	25.9µM*	0.7%[17 µM]	?	8.3%[2.98 µM]
Cc1nn(-c2ccc(Cl)cc2)c(Cl)c1/C=C(\C#N)C(N)=O	?	?	?	7.2%	?	-1.3%
O=C(Nc1ccc(OCC(=O)N2CCOCC2)cc1)c1ccccc1Cl	?	31.4%	-10.6%	7.94µM*	1.4%	11.2µM*
SMILES	ELG1 DNA repair	ALOX12 inh	DT40 TDP1 CPT	VP16 counter	TDP1 cell noCPT	RORg inh
O=C(NCCSCc1ccco1)Nc1ccc(Cl)cc1	.	0.0%	?	?	11.6µM*	?
O=C(NCc1nnc2cc(-c3nc(C4CC4)no3)ccn12)c1ccc(F)c(F)c1	.	-12.0%	.	.	.	.
O=C(NC(=S)Nc1ccccc1Cl)c1cncc(Br)c1	?	?	19.2%	4.47µM*	-27.1%	2.51µM*
CCOC(=O)N1CCN(C(=O)c2ccc3c(=O)n(CCc4ccccc4)c(=S)[nH]c3c2)CC1	-19.6%	-23.8%	-18.5%	0.1%	-29.7%	7.08µM*
CCOC(=O)N1CCN(C(=O)c2ccccc2NC(C)=O)CC1	?	-5.4%	20.0%	-16.1%	12.6%	-6.1%
Cc1ccc(NC(=O)c2nc3ccccc3nc2Cl)c(C)c1	.	12.9%	.	.	.	.
CN(C)S(=O)(=O)c1cccc(C(=O)Nc2ccc(N3CCOCC3)cc2)c1	19.3%	?	-25.0%	-4.9%	-16.0%	6.5%
O=C1CC2(CCN(C(=O)COc3ccc(Cl)cc3)CC2)Oc2ccccc21	?	?	?	.	18.4µM*	.
Cc1ccc(NC(=S)N(C)C(c2ccccc2)c2ccccc2)cc1C	13µM*	0.0%	?	10µM*	23.1µM*	3.55µM*
O=C(Nc1cccc2c1CCCC2)c1cc(C2CCCCN2C(=O)c2cccs2)on1 (stereo not drawn)	.	3.6%	8.2µM*	.	8.2µM*	.
CC1=NN(c2ccc(C(=O)OC(C)C)cc2)C(=O)/C1=C\C=C\c1ccco1	0.4%	?	?	?	?	14.1µM*
O=C(NCCc1ccncc1)C1CN(C(=O)c2ccc(F)c(F)c2)CC12CCOCC2 (stereo not drawn)	.	-10.0%	.	.	.	.
Cc1ccc(-c2cc(C(=O)Nc3nccs3)c3ccccc3n2)cc1	.	-7.5%	.	.	.	.

Screening data (PubChem BioAssay)
